Laboratory results as given in ChEMBL document CHEMBL4513216, “Probing the Open Global Health Chemical Diversity Library for Multistage-Active Starting Points for Next-Generation Antimalarials” (ACS Infect Dis, 2020).
The campaign covered roughly 65,000 compounds. About 2,100 (3.2%) showed an effect of 50% or more. The median lay at about -52%. What follows is part of a selection rich in strong results, with near analogues and random picks from the rest.

System: Plasmodium falciparum
Assay: Screen against P. falciparum Asexual Blood Stage (ABS), at 5uM
Type: functional, Dd2
Settings: tested at 5 uM

Row | Compound | INHIBITION [%]
1 | CCC(Nc1nc(CCN)nc2ccccc12)c1cccs1 (configuration not stated) | 63.5
2 | CCNC(=O)CCN1CCCC1c1cccc2c1OCCO2 (configuration not stated) | 52.7
3 | COc1ccc(CN2CCC3(CC2)CCN(c2ncccn2)CC3)cc1 | -85.1
4 | CC(C1CCN(Cc2ccc(N(C)C)nc2)CC1)N1CCOCC1 (configuration not stated) | -5.43
5 | CN(Cc1ccccc1)S(=O)(=O)N1C[C@@H](C(=O)O)[C@H](C2CC2)C1 | -76.5
6 | O=C(c1cccc2cccnc12)N1CCCC(n2ccnc2)C1 (configuration not stated) | 55.4
7 | CN1CCN(c2ccccc2NC(=O)c2ccco2)CC1 | 32.7
8 | CN(C)C(=O)N1CC2(CCNCC2)c2cc(F)ccc21 | -81.2
9 | CC[C@H]1CN(C(=O)c2ccc(-n3cnnc3)nc2)CC[C@@]1(C)O | -129
10 | COc1cc(CNCC2CNc3ccnn3C2)ccn1 (configuration not stated) | -129
11 | NC(=O)NC(=O)CCSCc1coc(-c2ccc(F)cc2)n1 | -58.5
12 | CN(Cc1cn2c(n1)CN(C1CCOCC1)CC2)Cc1ccco1 | -29.2
13 | CN(C)c1cc(C(=O)N2CCCC2)ccn1 | 55.6
14 | COc1cc(C)sc1C(=O)NCCC(=O)N(C)c1ccccc1 | 33.9
15 | COCc1cccc(CNC(=O)CN2CCCC2c2noc(C)n2)c1 (configuration not stated) | -27.1
16 | O=S(=O)(C1CC1)N1CCn2cc(CNc3ccccn3)nc2C1 | -76
17 | CC(C)c1cc(C(=O)NCCCN(C)C)nc(N2CCCC2)n1 | 52.7
18 | COC[C@@]12CCO[C@@H]1CCN(Cc1ccccc1OC)C2 | 29.7
19 | COCCN1CCC2(CC1)CC(NC(=O)C(C)C)c1ccccc1O2 (configuration not stated) | -12.4
20 | O=C(c1cnco1)N1CCC(Cc2cccc3ncccc23)CC1 | -2.05
21 | Cc1cc(C)n(C2CN(CC(O)COc3ccc(F)cc3)C2)n1 (configuration not stated) | -18.8
22 | CC1Cc2cc(-c3cncn3CC(=O)NC(C)(C)C)ccc2N1C (configuration not stated) | 54.2
23 | O=C1CO[C@@H]2CN(CC3CC3)C[C@H]2N1Cc1cccc(F)c1 | -55

Row | Compound | INHIBITION [%]
24 | CC(NC(=O)N1CCCN(Cc2cccs2)CC1)c1cccnc1 (configuration not stated) | -63.5
25 | CC(C)CC(=O)NCC1CCC(C(c2ccccn2)N(C)C)CC1 (configuration not stated) | -110
26 | Cc1ccc(CN(CCCO)Cc2nc3ccccc3[nH]2)s1 | -76.9
27 | CCCNCc1cn(C)nc1-c1cccnc1 | -21.6
28 | CN(Cc1ccc(N(C)C)cc1)C(=O)c1cc2c([nH]c1=O)CCCC2=O | 50.8
29 | Cc1nc(C(=O)N2CCOCC2)cc(N2CCC(C(N)=O)CC2)n1 | -45.2
30 | CCOC(=O)[C@]12CCCN(Cc3cccs3)C[C@H]1CN(CC(C)C)C2 | 14.6
31 | Cc1ccc(S(=O)(=O)N2CCC(N3CCCCC3)CC2)cc1C | 65.9
32 | CN(CCc1ccccn1)Cc1nccn1Cc1ccccc1 | 57.9
33 | O=C1CC2(CCN(Cc3ncc[nH]3)CC2)CN1Cc1cc(F)cc(F)c1 | -147
34 | CC(SCCC(=O)NC(N)=O)c1ccc(F)cc1F (configuration not stated) | -47
35 | CC(OCC1CC1)C(=O)Nc1ncccc1I (configuration not stated) | -86.5
36 | Cc1occc1C(=O)N1CCCC(c2nncn2C)C1 (configuration not stated) | -65.6
37 | CN1CCN(c2ccc(Cl)cc2NC(=O)c2ccco2)CC1 | 42
38 | CN(C)Cc1cnc(C2CCN(C(=O)c3ccc(F)cc3)C2)[nH]1 (configuration not stated) | -144
39 | CC(C)c1cncnc1-c1cc(F)cc2c1OC(CN)C2 (configuration not stated) | 29.4
40 | CC(O)CN1CCc2[nH]nc(C(c3ccccc3)c3ccccc3)c2C1 (configuration not stated) | 42.3
41 | CCc1nccn1-c1nccnc1C1CCN(C(=O)COC)CC1 | -25.8
42 | Cc1ccc(CN2CC[C@@H]3[C@@H](CO[C@H]3CN(C)C)C2)o1 | -21.4
43 | CC(C)(C(=O)NCC(N)=O)c1ccccc1F | -60.2
44 | COCC1CC2(CCN(C(=O)c3ccco3)CC2)CN1C(C)C (configuration not stated) | 24.5
45 | c1csc(CN2CC3(CCN(Cc4ccsc4)C3)C2)n1 | -42.4
46 | Cc1nccn1-c1cccc(C2CCCN(C3CCCCC3)C2)n1 (configuration not stated) | 44.3

Row | Compound | INHIBITION [%]
47 | CC(=O)c1c(C)nn(CC(=O)Nc2ccc(F)cc2)c1C | -44.1
48 | Cc1noc(C)c1C(=O)N1CCC(Nc2cccnn2)CC1 | -19.3
49 | N#Cc1cn(C2CC2)c(=O)n(CC(O)c2ccccc2F)c1=O (configuration not stated) | -128
50 | c1cncc(C[C@@H]2CC[C@H](CN3CCCOCC3)O2)c1 | -54
51 | Cc1cc(C(=O)N2CCN(c3nc4c(C(C)C)cccc4s3)CC2)on1 | 35.8
52 | CC(=O)N1[C@H](CN(C)C)C[C@@H]2CN(C(=O)c3cccc(F)c3)CC[C@@H]21 | -116
53 | O=C1CCCCCN1Cc1ncnn1Cc1c(F)cccc1Cl | -29.5
54 | Cc1ccc2c(ccn2CC(=O)NC[C@@H]2CCCN3CCCC[C@H]23)c1 | 49
55 | COCc1cn([C@@H]2c3ccccc3C3(CCNCC3)[C@H]2O)nn1 | -24.9
56 | Cc1ccc(-c2cc(CNc3ncnc4c3CCNCC4)no2)cc1 | 63.5
57 | Cc1cc(C(=O)NCCc2nc3c(s2)CCCC3)n(C)n1 | -90
58 | COCC1c2nnn(C)c2CCN1C(=O)CCc1cccc(OC)c1 (configuration not stated) | -85.3
59 | Oc1coc2cc(OC[C@@H]3CCCN4CCCC[C@H]34)ccc12 | -8.29
60 | CCC(CNC(=O)c1ccc(Br)o1)N1CCc2ccccc2C1 (configuration not stated) | 16.3
61 | CC(C)NC(=O)CCN1CCCC1c1cccc2c1OCCO2 (configuration not stated) | 53.4
62 | c1cncc(-c2ccc3c(c2)CCC32CCN(Cc3nccs3)CC2)c1 | 49.1
63 | COc1ccc(-c2cc(C3CCNCC3)nc(C)n2)cc1 | -57.7
64 | Cc1ccc(CNCc2c[nH]nc2C(C)(C)C)c(OC2CCOC2)c1 (configuration not stated) | 57
65 | O=C(c1ccco1)N1CCC2(CCCN(c3ncccn3)C2)C1 (configuration not stated) | -59
66 | CC(Cn1ccnc1)NC(=O)NCCc1cccnc1 (configuration not stated) | 30.9
67 | CNc1cncc(C2CCCN2Cc2ccn(C)n2)n1 (configuration not stated) | -1.9
